# Experimental data: publication PMC5540273 (PLoS ONE, 2017)
# Several values for one entry are separate records, joined by “and”; a condition that tells them apart may be missing. Equal values may be shown once. Read-outs that look alike come from different tables or passages of the source.
# Assays:
# [1] = test system: AAK1; settings: concentration: 1 μM, replicates: in singlicate; n = 1
# [2] = test system: ABL1-nonphosphorylated; settings: concentration: 1 μM, replicates: in singlicate, n = 1
# [3] = test system: ABL1-phosphorylated; settings: concentration: 1 μM, replicates: in singlicate, n = 1
# [4] = test system: ABL2; settings: concentration: 1 μM, replicates: in singlicate, n = 1
# [5] = test system: ACVR1B; settings: concentration: 1 μM, replicates: in singlicate, n = 1
# [6] = test system: ACVR1; settings: concentration: 1 μM, replicates: in singlicate; n = 1
# [7] = test system: ACVR2A; settings: concentration: 1 μM, replicates: in singlicate; n = 1
# [8] = test system: ACVR2B; settings: concentration: 1 μM, replicates: in singlicate, n = 1
# [9] = test system: ACVRL1; settings: concentration: 1 μM, replicates: in singlicate, n = 1
# [10] = test system: T1, ADCK3; settings: concentration: 1 μM, replicates: in singlicate; n = 1
# T1 construct: gene CABC1
# [11] = test system: ADCK4; settings: concentration: 1 μM, replicates: in singlicate, n = 1
# [12] = test system: AKT1; settings: concentration: 1 μM, replicates: in singlicate, n = 1
# [13] = test system: AKT2; settings: concentration: 1 μM, replicates: in singlicate, n = 1
# [14] = test system: AKT3; settings: concentration: 1 μM, replicates: in singlicate, n = 1
# [15] = test system: ALK; settings: concentration: 1 μM, replicates: in singlicate, n = 1
# [16] = test system: T2, AMPK-alpha1; settings: concentration: 1 μM, replicates: in singlicate, n = 1
# T2 construct: gene PRKAA1
# 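Note: KINOMEscan kinase panel screen.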
structure (smiles),measurement,setting,value
O=C(Nc1cccc(-c2nn3ncccc3c2-c2ccnc(Nc3cccc(C(F)(F)F)c3)n2)c1)c1c(F)cccc1F [GSK299495],%Inh,[1],2%
same,%Inh,[2],18%
same,%Inh,[3],9%
same,%Inh,[4],35%
same,%Inh,[5],0%
same,%Inh,[6],9%
same,%Inh,[7],0%
same,%Inh,[8],0%
same,%Inh,[9],0%
same,%Inh,[10],1%
same,%Inh,[11],28%
same,%Inh,[12],0%
same,%Inh,[13],1%
same,%Inh,[14],0%
same,%Inh,[15],22%
same,%Inh,[16],0%
Nc1nc(-c2ccc3c(N)n[nH]c3c2)cc(N2CCCC2)n1 [GSK2227430],%Inh,[1],17%
same,%Inh,[2],0%
same,%Inh,[3],0%
same,%Inh,[4],0%
same,%Inh,[5],0%
same,%Inh,[6],0%
same,%Inh,[7],0%
same,%Inh,[8],0%
same,%Inh,[9],0%
same,%Inh,[10],0%
same,%Inh,[11],2%
same,%Inh,[12],0%
same,%Inh,[13],3%
same,%Inh,[14],0%
same,%Inh,[15],4%
same,%Inh,[16],0%
COc1ccc(COc2cc(-n3cnc4ccccc43)sc2C(N)=O)cc1 [GSK1024304],%Inh,[1],29%
same,%Inh,[2],0%
same,%Inh,[3],0%
same,%Inh,[4],15%
same,%Inh,[5],0%
same,%Inh,[6],0%
same,%Inh,[7],0%
same,%Inh,[8],0%
same,%Inh,[9],0%
same,%Inh,[10],0%
same,%Inh,[11],0%
same,%Inh,[12],0%
same,%Inh,[13],0%
same,%Inh,[14],54%
same,%Inh,[15],23%
same,%Inh,[16],26%
Cl.Cl.Cl.Fc1ccc(-c2ncn(C3CCNCC3)c2-c2ccnc(Nc3ccccc3)n2)cc1 [SB-238039],%Inh,[1],0%
same,%Inh,[2]; 1 µM,0% and 63%
same,%Inh,[3]; 1 µM,31% and 12%
same,%Inh,[4]; 1 µM,5% and 3%
same,%Inh,[5]; 1 µM,58% and 31%
same,%Inh,[6],16%
same,%Inh,[7],0%
same,%Inh,[8]; 1 µM,0% and 18%
same,%Inh,[9]; 1 µM,20% and 17%
same,%Inh,[10],0%
same,%Inh,[11]; 1 µM,25% and 1%
same,%Inh,[12]; 1 µM,21% and 0%
same,%Inh,[13]; 1 µM,10% and 7%
same,%Inh,[14]; 1 µM,24% and 37%
same,%Inh,[15]; 1 µM,21% and 0%
same,%Inh,[16]; 1 µM,15% and 2%
O=c1cc(N2CCOCC2)nc2n(Cc3cccc4ccccc34)ccn12 [GSK2333389],%Inh,[1],0%
same,%Inh,[2],0%
same,%Inh,[3],0%
same,%Inh,[4],17%
same,%Inh,[5],0%
same,%Inh,[6],0%
same,%Inh,[7],9%
same,%Inh,[8],0%
same,%Inh,[9],0%
same,%Inh,[10],6%
same,%Inh,[11],0%
same,%Inh,[12],0%
same,%Inh,[13],20%
same,%Inh,[14],0%
same,%Inh,[15],2%
same,%Inh,[16],0%
COC(=O)Nc1nc2cc(Oc3ccc(NC(=O)Nc4cc(F)ccc4F)cc3)ccc2[nH]1.Cl [GW701424],%Inh,[1],30%
same,%Inh,[2],94.5%
same,%Inh,[3],40%
same,%Inh,[4],74%
same,%Inh,[5],0%
same,%Inh,[6],0%
same,%Inh,[7],0%
same,%Inh,[8],0%
same,%Inh,[9],0%
same,%Inh,[10],7%
same,%Inh,[11],40%
same,%Inh,[12],0%
same,%Inh,[13],4%
same,%Inh,[14],0%
same,%Inh,[15],28%
same,%Inh,[16],0%
CC(C)Oc1ccc2c(-c3ccnc(Nc4ccc(N5CCN(C)CC5)cc4)n3)cnn2n1 [GW696155],%Inh,[1],90%
same,%Inh,[2],39%
same,%Inh,[3],53%
same,%Inh,[4],14%
same,%Inh,[5],0%
same,%Inh,[6],69%
same,%Inh,[7],0%
same,%Inh,[8],0%
same,%Inh,[9],0%
same,%Inh,[10],20%
same,%Inh,[11],83%
same,%Inh,[12],0%
same,%Inh,[13],0%
same,%Inh,[14],0%
same,%Inh,[15],42%
same,%Inh,[16],41%
CSc1ccc(-c2cc3ncnc(SCC(=O)O)c3s2)cc1,%Inh,[1],0%
same,%Inh,[2],0%
same,%Inh,[3],0%
same,%Inh,[4],0%
same,%Inh,[5],0%
same,%Inh,[6],0%
same,%Inh,[7],0%
same,%Inh,[8],0%
same,%Inh,[9],0%
same,%Inh,[10],0%
same,%Inh,[11],0%
same,%Inh,[12],0%
same,%Inh,[13],0%
same,%Inh,[14],0%
same,%Inh,[15],0%
same,%Inh,[16],14%
Cc1c(Cn2c(C)nn3c(=O)cc(N4CCOC(C)C4)nc23)cccc1C(F)(F)F (stereo not drawn) [GSK2344444],%Inh,[1],0%
same,%Inh,[2],0%
same,%Inh,[3],0%
same,%Inh,[4],11%
same,%Inh,[5],0%
same,%Inh,[6],0%
same,%Inh,[7],22%
same,%Inh,[8],0%
same,%Inh,[9],5%
same,%Inh,[10],3%
same,%Inh,[11],0%
same,%Inh,[12],0%
same,%Inh,[13],6%
same,%Inh,[14],0%
same,%Inh,[15],0%
same,%Inh,[16],0%
N#Cc1ccc(-c2cc(-c3c[nH]nc3-c3ccccn3)ccn2)cc1 [GW693028],%Inh,[1],0%
same,%Inh,[2],7%
same,%Inh,[3],29%
same,%Inh,[4],10%
same,%Inh,[5],56%
same,%Inh,[6],59%
same,%Inh,[7],0%
same,%Inh,[8],40%
same,%Inh,[9],0%
same,%Inh,[10],0%
same,%Inh,[11],20%
same,%Inh,[12],0%
same,%Inh,[13],0%
same,%Inh,[14],0%
same,%Inh,[15],25%
same,%Inh,[16],0%
CN(C(=O)c1ccc(-c2cc(-c3c[nH]nc3-c3ccccn3)ccn2)cc1)C1CCOCC1 [GW810083],%Inh,[1],0%
same,%Inh,[2],57%
same,%Inh,[3],0%
same,%Inh,[4],0%
same,%Inh,[5],52%
same,%Inh,[6],0%
same,%Inh,[7],0%
same,%Inh,[8],2%
same,%Inh,[9],0%
same,%Inh,[10],1%
same,%Inh,[11],24%
same,%Inh,[12],0%
same,%Inh,[13],0%
same,%Inh,[14],0%
same,%Inh,[15],17%
same,%Inh,[16],0%
COc1ccc(CNC(=O)NC2CCN(c3ccnc(Nc4ccc(OC)cc4)n3)C2)cc1 (stereo not drawn) [GSK1379727],%Inh,[1],0%
same,%Inh,[2],0%
same,%Inh,[3],0%
same,%Inh,[4],2%
same,%Inh,[5],0%
same,%Inh,[6],0%
same,%Inh,[7],0%
same,%Inh,[8],0%
same,%Inh,[9],0%
same,%Inh,[10],3%
same,%Inh,[11],59%
same,%Inh,[12],0%
same,%Inh,[13],0%
same,%Inh,[14],0%
same,%Inh,[15],28%
same,%Inh,[16],0%
